Assay outcomes: PubChem, National Center for Advancing Translational Sciences (NCATS)
Only some compounds are listed: those with a hit (about 2.1% of all), similar ones and a draw of the others.
aSyn yeast inh – rescues yeast growth from alpha-synuclein toxicity | Yeast expressing alpha-synuclein, growth rescue, BacTiter-Glo, 24 h | Potency, µM (series often up to 46.1 µM), for the others: top-dose growth rescue (activation), hits mostly activators | 370,000 tested, 0.14% active | AID 652106; also: % of control where 0% means no effect; nearly all actives have a fitted effect of over 65% in size
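Screening used galactose-induced yeast with toxic alpha-synuclein levels, exposed to compound for 24 hr at 30 deg C. Cell growth, read with BacTiter-Glo luminescence, gave the measured signal.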
Abeta yeast res – restores growth of yeast expressing A-beta42 peptide | yeast expressing A-beta42, growth rescue, OD600, 48 h; response scale: 0% DMSO, 100% iron-clioquinol control | Potency, µM (doses to about 46.1 µM), actives largely listed as activators | 410,000 tested, 0.063% active; also: nearly all actives have a fitted effect of over 55% in size
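Yeast A-beta toxicity model in growth medium with pinned compounds, 48 h at 30 C; growth read as absorbance at 600 nm. Normalized to FeCl3/clioquinol equimolar mix (positive) and DMSO (negative).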
FUS yeast rescue – suppressors of FUS proteinopathy in yeast; S. cerevisiae FUS-expressing, growth rescue, OD600, 24 h; Potency, µM (series often up to 76.6 µM), actives largely listed as activators; 390,000 tested, 0.24% active;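 also: plate controls were DMSO vehicle for no effect and reference control for full effect; nearly all actives have a fitted effect of over 55% in size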
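Read-out: OD at 600 nm after 24hr at 30C, reporting rescue of FUS-induced yeast toxicity. Cells at OD 0.005 in galactose (2%) minimal medium; compounds tested in a dilution series; CP55940 titration from 92uM final as control.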
TDP43 rescue – TDP-43 toxicity inhibition in yeast; 410,000 tested, 1.8% active; AID 652104; TDP-43 expressing yeast growth rescue, BacTiter-Glo, 24 h; Potency, µM (series often up to 46.1 µM), without a hit: at the highest dose growth rescue (activation), most hits filed as activators; also: % of control where 0% means no effect; nearly all actives have a fitted effect of over 50% in size
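Yeast expressing TDP-43 (pregrown in raffinose, seeded at OD600=0.02 in galactose medium) exposed to compounds 24 hr at 30 deg C. Growth read by BacTiter-Glo luminescence; rescue of toxicity appears as increased signal.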
Active calls of the source: *; i = inactive; u = inconclusive; x = no result given; [ ] = another dose, or the depositor's remark. Calls follow the shape of the dose curve; as a rule, active = well fitted curve in the direction sought with a large enough effect; inconclusive = small, poorly fitted or top-dose-only effect, or another doubt; inactive = no such curve, though single readings can be large; an effect the other way counts as inactive or inconclusive. Potency is read from the fitted curve at half-maximal effect.

SMILES	aSyn yeast inh	Abeta yeast res	FUS yeast rescue	TDP43 rescue
CCOc1ccccc1NC(=O)c1ccc2ccccc2c1	-3%	i	i	6.3µM*
Cc1ccc(C2=NNC(=O)C(c3ccc(Cl)cc3)C2)cc1 (stereo not given)	15%	i	i	22µM*
Cc1nc(S(=O)(=O)NC2CCCCC2)c(C#N)c(C)c1Cl	17%	i	i	u
COc1ccc(NC(=O)c2ccccc2OCC(=O)Nc2ccc(Br)cc2)cc1	2%	x	x	x
O=C(c1ccco1)N(Cc1ccc([N+](=O)[O-])cc1)c1ccc(Br)cc1	1%	i	i	32µM*
CC(C)CCNC(=S)Nc1ccc(Br)cc1	-33%	i	x	u
COC(=O)c1sc(Nc2ccccc2)nc1C	-13%	i	i	13µM*
Cc1ccc(C(=O)O)cc1-n1c(C)ccc1-c1ccccc1	x	i	i	4%
COC(=O)C1CCN(C(=O)CCn2nnc(-c3cccs3)n2)CC1	x	x	i	x
COc1ccc(Cn2cc(COC(=O)NCCc3c[nH]c4ccccc34)nn2)cc1	x	x	i	x
Cc1ccc(C)c(OCc2nc3ccc(S(=O)(=O)Nc4c(C)n(C)n(-c5ccccc5)c4=O)cc3[nH]2)c1	8%	i	35µM*	-5%[0.397 µM]
C=CCOC(=O)C1=C[C@H](c2ccc(Br)cc2)[C@@H](CCCO)[C@H](OCC)O1	9%	i	i	22µM*
O=C(Oc1coc(CSc2ncccn2)cc1=O)c1ccc([N+](=O)[O-])cc1	x	x	i	x
COc1ccc(CC(=O)N2CCN=C2SCc2ccc([N+](=O)[O-])cc2)cc1	-9%	i	i	7.9µM*
COC(OC)c1ccc(C#N)c(SCc2ccccc2)n1	-2%	i	i	14µM*
CCN(Cc1ccccc1)C(=O)C1C2C=CC3(CN(Cc4ccccc4)C(=O)C13)O2 (stereo not given)	x	x	i	x
CCOc1ccc(-c2nnc3ccc(SCC(=O)N4CCCCC4)nn23)cc1	1%	i	i	14%
COc1ccc(CNc2nc(Cl)nc3nc[nH]c23)cc1	-5%	x	x	x
Cc1ccc(NS(=O)(=O)c2ccc(-c3cnc(C4CC4)o3)cc2)cc1	u	i	i	u
O=C(c1ccc(CS(=O)c2ccccc2Cl)o1)N1CCN(c2cccc(C(F)(F)F)c2)CC1 (stereo not given)	x	i	u	18µM*
COc1ccc(/C=C2\CCOC2=O)cc1	2%	i	i	-19%
COc1ccc(C(C)(C)C)cc1NC(=O)COC(=O)c1ccc([N+](=O)[O-])o1	-73%	i	i	-93%
Cc1ccc(C2CC2c2n[nH]c(=S)n2-c2cccc(Cl)c2)cc1 (stereo not given)	9%	i	i	35µM*
CN(C)c1ccc(C(=O)Nc2cccc(-c3nc4cccnc4s3)c2)cc1	x	i	i	2%
Cc1cc2c(cc1C)-c1nnnn1C(N1CCCC1)C(=O)N2 (stereo not given)	-7%	i	i	24%
SMILES	aSyn yeast inh	Abeta yeast res	FUS yeast rescue	TDP43 rescue
N/C(=N\OC(=O)CCC1CCCCC1)c1ccc([N+](=O)[O-])cc1	-6%	i	x	20µM*
OC[C@@H]1[C@@H](c2ccccc2)C(c2ccccc2)=NN1c1ccccc1	u	u	i	13µM*
O=C(NCC1CCCO1)c1ccc(COc2ccc(Cl)cc2)cc1 (stereo not given)	0%	i	i	-12%
O=C(Oc1ccccc1C(=O)Nc1ccccc1)c1ccccc1Br	-2%	i	i	11µM*
CCOC(=O)N1CCN(C(=O)c2ccc3oc(CCCc4ccccc4)nc3c2)CC1	6%	i	i	16µM*
CCCn1c(NC(=O)c2ccccc2Br)nc2ccccc21	10%	i	i	16µM*
N/C(=N\C(=S)Nc1ccc2c(c1)OCO2)c1ccccc1	-12%	u	i	20µM*
O=C(Cc1ccccc1F)Nc1nc(-c2cccs2)cs1	-10%	i	i	13µM*
Cc1ccc(-c2onc(C)c2C)cc1S(=O)(=O)N1CCC(C)CC1	x	i	u	20%
COc1ccccc1OCCOc1ccc(/C=C2/C(=N)N3OC(C)=CC3=NC2=O)cc1OC	1%	i	i	0%
